Data as given in PubChem BioAssay (NCI).
The panel holds about 83,000 compounds, 20% with a hit somewhere; the sample as a whole holds those more often.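 Method: cells in 96-well plates; compound added at one concentration; 48 h incubation; percent growth measured; values under 10 scored active.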 Unmarked numbers belong to inactive results. Active and inactive are the calls of the source.

system: MDA-MB-468 breast; experiment: NCI-60 one-dose screen, 48 h (100 = growth as untreated, 0 = no growth, -100 = all killed); details: 10 µM unless noted

Row | SMILES | growth
1 | C#Cc1ccc(-n2c(/C=C/c3ccc(O)c(OC)c3)nc3ncccc3c2=O)cc1 | 89.8%
2 | O=C(Nc1ccc2ncnc(Nc3ccc(F)c(Cl)c3)c2c1)c1cccs1 | -23.8% (active)
3 | Cc1c(C(=O)O)nnn1-c1nccs1 | 107%
4 | CC/C(=C(\c1ccc(O)cc1)c1ccc(OCCN(C)CCN(C)C(=O)CCC(=O)c2c(C)[nH]c(/C=C3\N=C(c4ccc[nH]4)C=C3OC)c2C)cc1)c1ccccc1 | 65.9%
5 | O=c1[nH]ccc2nc(N3CCC(O)CC3)nc(Nc3cccc(C(F)(F)F)c3)c12 | 14.5%
6 | O=c1c2cc(F)ccc2sc2c(Nc3ccncc3)nc3ccccc3c12 | 27.8%
7 | O/N=C/c1cccs1 | 106%
8 | CCOC(C)(c1ccc(Cl)cc1)C1CCNCC1 (stereo not given) | 90.9%
9 | C#CCOc1cccc(Nc2ncnc3c(NC(=O)CCl)cccc23)c1 | -66.7% (active)
10 | COC(=O)Nc1ccc(-c2nc(-c3cccc(O)c3)c(-c3ccnc(Br)c3)[nH]2)cc1 | 25.6%
11 | Brc1ccc(-c2[nH]ncc2-c2c[nH]c3ccccc23)cc1 | 99.5%
12 | CC(=Nc1ccccc1)C1=C(O)C(Cc2ccccc2)NC1=O (stereo not given) | 15.4%
13 | COc1ccc(-c2nn(C(=O)NCCN(C)C)cc2-c2ccncc2)cc1Cl | 4.11% (active)
14 | Cn1c(/C(C#N)=C/c2ccc3ccccc3c2)cc2ccccc21 | -3.16% (active)
15 | COc1cc(-c2nn(-c3ccc(Br)cc3)cc2CO)ccc1O | 96.1%
